PLK1 PBD block – PLK1 (human) polo-box domain binding inhibition; Plk1 PBD binding of FITC phosphopeptide, fluorescence polarization; P53350; 2.8% of 360,000 active; Potency, µM, inactives show max response, negative = inhibition, usual class: inhibitors; also: series mostly up to about 57 µM; % is scaled to controls: 0 for no effect and ±100 for the full control effect; nearly all actives have a fitted effect of over 65% in size
Target sequence (P53350 whole entry, looked up, the tested form may be a part): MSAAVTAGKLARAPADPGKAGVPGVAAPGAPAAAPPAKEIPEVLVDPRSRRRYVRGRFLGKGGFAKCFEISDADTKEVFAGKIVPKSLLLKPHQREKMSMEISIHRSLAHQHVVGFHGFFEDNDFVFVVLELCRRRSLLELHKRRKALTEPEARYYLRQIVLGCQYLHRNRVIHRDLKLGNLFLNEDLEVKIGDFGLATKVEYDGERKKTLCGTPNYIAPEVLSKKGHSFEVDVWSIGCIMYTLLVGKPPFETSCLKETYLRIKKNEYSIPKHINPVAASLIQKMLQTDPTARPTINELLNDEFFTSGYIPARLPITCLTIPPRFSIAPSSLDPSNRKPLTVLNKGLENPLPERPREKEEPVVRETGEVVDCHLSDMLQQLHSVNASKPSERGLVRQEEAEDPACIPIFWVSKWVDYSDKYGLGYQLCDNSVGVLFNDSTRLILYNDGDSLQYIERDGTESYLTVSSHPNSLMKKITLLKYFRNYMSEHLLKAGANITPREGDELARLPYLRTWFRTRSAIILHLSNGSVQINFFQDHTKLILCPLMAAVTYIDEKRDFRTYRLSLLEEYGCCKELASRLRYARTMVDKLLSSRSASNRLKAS
VDR inh – blocks the human vitamin D receptor; P11473; VDR-SRC2-3 peptide fluorescence polarization, 2 h; Potency, µM, for inactives: max response, negative = inhibition, usual class: inhibitors; 0.93% of 400,000 active; also: % is scaled to controls: 0 for no effect and ±100 for the full control effect
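FP read-out; VDR + SRC2-3 coactivator peptide; 23 nl compound by pintool; 2 h RT incubation; reagents held at 4 deg C, protected from light.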
12-LOX inh – inhibitors of human 12S-lipoxygenase ALOX12. Potency, µM (titrated, usually from 108 µM), for the others: top-dose activity change, negative = inhibition, usual class: inhibitors. AID 1671190. purified 12hLO, xylenol orange hydroperoxide absorbance. 1.1% of 580,000 active. P18054; also: % is scaled to controls: 0 for no effect and ±100 for the full control effect
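Purified human 12hLO (150 nM final) in 25 mM Hepes, 0.01% Triton X-100, pH 7.0 was preincubated 15 min at room temperature with compound. Then 40 uM arachidonic acid was added, 30 min. Hydroperoxide was read by Fe-XO absorbance ratio 573/405 nm.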
Sfp PPTase inh – Sfp phosphopantetheinyl transferase inhibition. Biochemical Sfp PPTase activity, qHTS. 3.5% of 310,000 active. Q9F4F7. AID 1490. Potency, µM, inactives show largest response in the series, negative = inhibition, usual class: inhibitors;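 also: the enzyme is Sfp with the accession as filed and its product quenches rhodamine fluorescence; 0% = enzyme reaction without inhibitor and -100% = no enzyme wells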
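After 15 min at room temperature with compound, 15 nM Sfp received 5 uM rhodamine-CoA plus 12.5 uM BHQ-2-ybbR (50 mM Hepes pH 7.6, 10 mM MgCl2). Rate came from the fluorescence difference over 30 min, ex 525/em 598 nm.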
VDR confirm – confirmation of human vitamin D receptor inhibitors; VDR-coactivator inhibition assay, qHTS confirmation; 89% of 840 active; shares compounds with VDR inh; Potency, µM, usual class: inhibitors
VDR FP fluor – VDR (human) coactivator binding inhibition, fluorescein polarization. shares compounds with VDR inh. VDR-coactivator binding, fluorescein fluorescence polarization. Potency, µM (titrated, usually from 57.1 µM), inactives show at the top dose activity change, negative = inhibition, hits mostly inhibitors. 48% of 840 active. AID 602200
VDR bla reporter – VDR (human) inhibition, cell-based beta-lactamase validation; VDR beta-lactamase reporter cells, FRET ratio; cells co-treated with VDR agonist LG190178; AID 602202; 23% of 840 active; Potency, µM (series often up to 46.1 µM), for the others: top-dose activity change, negative = inhibition, actives largely listed as inhibitors; shares compounds with VDR inh; also: % is scaled to controls: 0 for no effect and ±100 for the full control effect
VDR viability – counter-screen for vitamin D receptor inhibitors: cytotoxicity; Potency, µM (top dose mostly 48.3 µM), without a hit: at the highest dose activity change, negative = cytotoxicity, usual class: cytotoxic; 18% of 840 active; shares compounds with VDR inh; cytotoxicity counter-screen, cell viability, qHTS;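 also: plate controls were DMSO for no effect and high-concentration cycloheximide for full effect; nearly all actives have a fitted effect of over 75% in size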
Active calls of the source: *; ? = inconclusive; / = not tested or not shown. A selection: hits, their analogues and other compounds. The true share with any hit is near 4.2%. Calls follow the shape of the dose curve; as a rule, active = well fitted curve in the direction sought with a large enough effect; inconclusive = small, poorly fitted or top-dose-only effect, or another doubt; inactive = no such curve, though single readings can be large; an effect the other way counts as inactive or inconclusive. Potency is read from the fitted curve at half-maximal effect.

SMILES	PLK1 PBD block	VDR inh	12-LOX inh	Sfp PPTase inh	VDR confirm	VDR FP fluor	VDR bla reporter	VDR viability
Cc1cc(C)nc(S/C=C/C(=O)c2ccccc2F)n1	4.7µM*	?	-8%	-29%	2*	1.6µM*	16µM*	17µM*
CC(C)CC(=O)/C(=C\c1ccc(Cl)cc1Cl)n1cncn1	?	4µM*	/	32µM*	3.8*	?	16µM*	15µM*
Cc1cccc(CS(=O)(=O)c2ncc(Cl)c(C(=O)Nc3c(C)cccc3C)n2)c1	19µM*	22µM*	6%	-24%	6.7*	?	15µM*	?
O=C1N(c2ccc(Cl)c(Cl)c2)CN(Cc2ccccc2)CN1n1cnnc1	-10%	2%	-21%	11%	/	/	/	/
COc1ccc(CC2=CC(=O)c3ccccc3C2=O)cc1	?	20µM*	-12%	25µM*	4.2*	3.2µM*	?	16µM*
O=C(O)Cc1ccccc1C(=O)O	3%	-5%	-21%	11%	/	/	/	/
CCOC(=O)N1CCN(CCC(=O)c2ccc(Cl)cc2)CC1	12µM*	35µM*	?	50µM*	12*	11µM*	?	?
CCC(C)C(=O)OC1CCC=C2C=CC(C)C(CCC3CC(O)CC(=O)O3)C21 (stereo not given)	4%	1%	?	/	/	/	/	/
O=C(Nc1ccccc1F)c1nc(S(=O)(=O)Cc2ccccc2F)ncc1Cl	/	14µM*	-9%	/	2.8*	8.9µM*	?	12µM*
S=C(NN=C1CCCCCC1)Nc1ccc(Cl)cc1	-7%	28%	?	-5%	/	/	/	/
COc1ccc(OC)c2c1C(=O)C(Cl)=C(Cl)C2=O	2.1µM*	22µM*	?	0.5µM*	8.4*	?	1.6µM*	5.2µM*
C=CCN(CC=C)c1cnn(-c2nc3ccccc3[nH]2)c(=O)c1Cl	-4%	-5%	8%	-10%	/	/	/	/
CSCCC(NC(=O)COc1ccccc1)C(=O)NCCOc1ccccc1 (stereo not given)	3%	-10%	?	/	/	/	/	/
CCOC(=O)c1nn(-c2ccc(F)cc2)c(=O)c2c(N)scc12	?	7.9µM*	?	50µM*	27*	?	40%	34%
O=C(/C=C/c1ccc(O)c(O)c1)c1ccc(S(=O)(=O)N2CCCCCC2)cc1	-8%	79µM*	22µM*	-13%	24*	25µM*	22%	-6%
Cc1cc(C)nc(N2CCN(c3nc(-c4ccccc4)nc4c3oc3ccccc34)CC2)n1	-2%	11%	11%	/	/	/	/	/
COC(=O)c1ccc(Cn2cc(/C=C\[N+](=O)[O-])c3ccccc32)o1	?	25µM*	?	56µM*	21*	?	?	?
Cc1c(C(=O)Nc2nc(-c3ccccn3)cs2)oc2ccccc12	12µM*	89µM*	/	/	21*	-13%	?	?
O=C(Cc1ccccn1)N1CCn2c(nn(-c3ccc(F)cc3)c2=O)C1	/	/	7%	/	/	/	/	/
COc1ccc(C(=O)/C=C/c2ccccc2F)c(OC(=O)c2ccc([N+](=O)[O-])cc2)c1	-2%	?	?	9%	?	6.3µM*	?	-23%
O=C(/C=C/c1ccccc1F)c1cccc([N+](=O)[O-])c1	?	13µM*	-7%	2.8µM*	2.5*	1.6µM*	26µM*	0%
O=C(O)c1ccc(N/C(=N\S(=O)(=O)c2ccc(Cl)cc2)c2ccccc2)cc1	-10%	-7%	71%	22%	/	/	/	/
N/C(=N\OS(=O)(=O)c1ccc2ccccc2c1)c1ccncc1	-7%	-4%	?	11%	/	/	/	/
O=C(Nc1cc(S(=O)(=O)N2CCOCC2)ccc1N1CCCC1)c1ccc2c(c1)S(=O)(=O)c1ccccc1C2=O	4.7µM*	45µM*	14µM*	10µM*	8.4*	3.5µM*	27%	-5%
CCCC(=O)OCCNc1cc(Sc2nccn2C)c2nonc2c1[N+](=O)[O-]	2.4µM*	50µM*	?	35µM*	8.4*	?	16µM*	21µM*
SMILES	PLK1 PBD block	VDR inh	12-LOX inh	Sfp PPTase inh	VDR confirm	VDR FP fluor	VDR bla reporter	VDR viability
COc1ccc2c(c1)Cc1sc(NC(=O)c3cccc(C)c3)nc1-2	/	20µM*	?	/	7.1*	7.1µM*	?	?
Cc1ccc(/C=C/C(=O)c2ccc(C)o2)o1	/	/	-61%	/	/	/	/	/
COc1cnn(Cc2ccccc2)c(=O)c1SCc1ccccc1	?	-15%	-11%	-9%	/	/	/	/
CCN(C(=O)C(C)Sc1ccc(S(=O)(=O)N2CCN(C)CC2)cn1)c1ccccc1 (stereo not given)	-5%	-2%	3%	/	/	/	/	/
CC(C)[C@H](NC(=O)[C@@H]1CSC2c3ccccc3C(=O)N21)C(=O)NCc1ccco1 (stereo not given in full)	-19%	-14%	?	?	/	/	/	/
COc1ccc(CN=C2NN=C(c3cccc(OC)c3)CS2)cc1	?	-7%	-7%	?	/	/	/	/
CC(=O)N1CCn2c3c(c4cc(C)ccc42)CCCC31 (stereo not given)	-4%	-11%	-12%	-6%	/	/	/	/
CCN(CC)C(=O)C1=C(C)N(Cc2ccccc2)C(=O)C(CC(=O)NC2CCCCC2)C1 (stereo not given)	-2%	/	-4%	/	/	/	/	/
CC(C)=CC(=O)NC(C)c1ccc(Cl)c(Cl)c1 (stereo not given)	/	/	-38%	/	/	/	/	/
CCCCN1C(=O)C(=Nc2cccc3cnccc23)c2ccccc21	-14%	50µM*	-9%	7%	15*	?	12%	29%
CCOc1ccc(C(=O)CC(C(=O)O)N2CCN(Cc3ccccc3)CC2)cc1 (stereo not given)	-23%	50µM*	/	/	24*	28µM*	27%	-25%
CCOC(=O)c1sc(NC(=O)C(C)C)c(C#N)c1C	3µM*	28µM*	-27%	12%	3.8*	?	-8%	-4%
CCN(CC)c1ccc(NC(=O)c2cnn(CC)c2)cc1	7%	-3%	-28%	-9%	/	/	/	/
Cc1ccc(/C=C2/SC(=S)N(c3ccc(S(=O)(=O)Nc4nccs4)cc3)C2=O)cc1	?	0%	214%	-31%	/	/	/	/
COc1ccccc1NC(=O)N(C)C[C@H]1OCc2cn(nn2)CCCC(=O)N([C@@H](C)CO)C[C@@H]1C	-18%	/	5%	/	/	/	/	/
CCOC(=O)C(CC)c1cc2n(c(=O)c1C#N)CCC21OCCO1 (stereo not given)	2%	/	-20%	/	/	/	/	/
O=S(=O)(Nn1cnnc1)c1ccccc1	-7%	-1%	-68%	2%	/	/	/	/
Cc1[nH]n(-c2ncc(-c3ccccc3)s2)c(=O)c1C(c1ccc(Cl)cc1)C(C#N)C#N (stereo not given)	3.8µM*	35µM*	?	?	6.7*	?	20%	-5%
CC1C/C(=C/c2ccncc2)C(=O)/C(=C/c2ccncc2)C1 (stereo not given)	-27%	22µM*	-11%	?	6.7*	3.5µM*	5.2µM*	21µM*
Cc1cccc2c1N(CCCOc1ccccc1)C(=O)C2=O	?	50µM*	?	2%	19*	?	-10%	10%

Assay outcomes as filed in PubChem BioAssay.
